Consider 60 molecules from PubChem BioAssay AID651965 (National Center for Advancing Translational Sciences (NCATS), 2013).

The campaign covered roughly 340,000 compounds. About 6,400 (1.9%) were called active. Another 4% or so got no clear call; they are omitted. The list comes from a sample in which actives are over-represented; it also holds similar structures and randomly drawn compounds. A number with no mark means an inactive call. Calls follow the shape of the dose curve; as a rule, active = well fitted falling curve with a large enough effect; inconclusive = small, poorly fitted or top-dose-only effect; inactive = no such curve, though single readings can be large or run the other way.
Potency is read from the fitted curve at half-maximal effect.

The target in this test is ATP-dependent Clp protease proteolytic subunit (Bacillus subtilis (strain 168)) (UniProt P80244). The test is described as follows: qHTS Assay for Activators of ClpP. Also: the source files actives as falling curves though it sought activators and does not explain the sign; nearly all actives have a fitted effect of over 65% in size. Conditions: purified B. subtilis ClpP, FRET peptide cleavage, 20 min; series mostly up to 57.5 µM; activity change, negative = active: at the top concentration. The method, boiled down: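 FRET quenching reversal measured ClpP activation: 10 microg/mL B. subtilis ClpP at pH 8 with the FRET-FV decapeptide, read at 430 nm after 320 nm excitation. The 20-min minus 0-min signal was scaled between DMSO/no-enzyme wells and ADEP (5.8 microM final).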
Chain of ATP-dependent Clp protease proteolytic subunit (Bacillus subtilis (strain 168)) (P80244 whole entry, looked up): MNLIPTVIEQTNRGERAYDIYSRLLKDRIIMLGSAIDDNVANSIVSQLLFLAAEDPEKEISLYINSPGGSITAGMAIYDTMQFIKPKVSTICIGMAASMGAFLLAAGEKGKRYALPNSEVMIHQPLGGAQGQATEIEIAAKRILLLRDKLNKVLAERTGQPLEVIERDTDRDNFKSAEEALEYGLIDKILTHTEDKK
For orientation: In qHTS, concentration-response curves come from the screen itself.
Consider `Cc1nn(CC(=O)NCCc2ccccc2)c(=O)c2cc3occc3n12`, for which the “activity change, negative = active” value was -3.03%.
On the same count and under the same terms, the same measure for `O=C(NCC(F)(F)F)c1ccc(S(=O)(=O)NCCc2ccc3c(c2)OCCO3)cc1`: 1.64%.
With `C[C@@H]1Cn2cnc(C(=O)Nc3ccc(CNC(=O)OC(C)(C)C)cc3)c2C(=O)N1`, the “activity change, negative = active” value was -2.12%.
Turning to `COc1ccc(C(NC(=O)C2CCN(CCCc3ccccc3)CC2)c2cccs2)cc1` (stereo not given), the “activity change, negative = active” value is 0.0312%.
Still for that read-out and setting: the value for `Cc1ccccc1OCc1ccc(-c2nc(C#N)c(N3CCCCC3)o2)o1` was 3.92%.
Turning to `COc1ccc(OCc2ccc(-c3nc(C#N)c(N4CCN(c5ccccc5)CC4)o3)o2)cc1`, the “activity change, negative = active” value was -10.7%.
Same read-out and setting: the same measure for `CCCCCc1c(-c2ccc(OC)c(OC)c2)ncn1CCc1ccccc1OC`: -22.3%.
Turning to `CSc1ccccc1-c1nnc(NC(=O)c2ccc3c(c2)OCCO3)o1`, the “activity change, negative = active” value was 4.31%.
Same read-out and setting: the value for `Fc1cccc(Cc2c(-c3ccc(Cl)cc3)nc3ccc(Cl)cn23)c1` was 3.62%.
On the same count and under the same terms, the value for `O=C(Nc1cccc2cccnc12)c1ccc2sc([C@H]3C[C@H](O)[C@@H](CO)O3)nc2c1` was -2.17%; that for `CCCCCc1c(Cc2ccccc2)ncn1CCc1ccccc1OC` was -1.82%.
Still for that read-out and setting: the same measure for `O=C(Nc1nnc([C@H]2C[C@H](O)[C@@H](CO)O2)s1)c1cccc(Cl)c1`: -3.52%.
On to `O=S(=O)(c1ccc(Br)cc1)c1nnn2c1nc(NC1CCCCCC1)c1sccc12`, for which the “activity change, negative = active” value is -4%.
The same measure, in the same setting: the same measure for `CC1CCCN(c2nc3c(S(=O)(=O)c4ccc(C(C)C)cc4)nnn3c3ccsc23)C1` (stereo not given): -6.42%.
`O=C(OC1CCOC1=O)c1ccc(-c2nc3ccccc3s2)s1` (stereo not given): the Potency was 17.8 µM (active).
As to `Cc1nc2ccn(Cc3cccnc3)c(=O)c2cc1C(=O)N1CCN(c2ccccc2F)CC1`, the Potency was 25.1 µM (active).
On to `Cc1nn(-c2ccccc2)nc1C(=O)OCC(=O)N1CCCCC1C` (stereo not given), for which the Potency is 10 µM (active).
As for `C/C=C/NNC(=O)Cc1ccc(OC)cc1`, the “activity change, negative = active” value is -0.261%.
On the same count and under the same terms, the value for `CC1(C)Cc2ccccc2-c2c[nH]c(=O)n21` was -8.9%.
As for `Cc1ccc(C2CCN(C(=S)Nc3cccc(Cl)c3)C2)cc1` (stereo not given), the “activity change, negative = active” value is 1.03%.
Same read-out and setting: the value for `COC(=O)[C@]12CCCCC=C1N(Cc1ccco1)C(=O)[C@H](CC(=O)NCC1CCCCC1)C2` was -3.97%.
Still for that read-out and setting: the same measure for `C[C@H](NC(=O)[C@@H]1CCCN1C(=O)[C@@H]1CCCN1C(=O)c1ccccc1)c1ccccc1`: -0.114%.
Still for that read-out and setting: the value for `CN(C)c1cccc2ccccc12` was 4.23%.
As for `CC1CN(C(=O)c2cccc(NS(=O)(=O)c3ccc(Br)cc3)c2)CC(C)O1` (stereo not given), the “activity change, negative = active” value was -1.89%.
The same measure, in the same setting: the same measure for `COc1ccc(COC[C@H](CC(C)C)N2CCN(C(=O)c3cccc(C(F)(F)F)c3)CCC2=O)cc1`: -2.62%.
The same measure, in the same setting: the value for `COC(=O)C[C@@H]1C=C[C@@H](NC(=O)c2cccnc2)[C@@H](CO)O1` was -0.211%; that for `COc1ccc(-c2c(C)nn3c(N4CCC(C(=O)NCCC(C)C)CC4)cc(C)nc23)cc1OC` was -0.514%; that for `COc1ccc(CCNc2nc(-c3ccc(Cl)cc3)cc(C(F)(F)F)n2)cc1OC` was -9.59%.
As for `NCCCCC(C(=O)O)N(C(=O)OCc1ccccc1)C(=O)OCc1ccccc1` (stereo not given), the “activity change, negative = active” value is -1.15%.
Still for that read-out and setting: the same measure for `CC(C)(C)OC(=O)N(Cc1ccco1)S(=O)(=O)c1ccccc1Br`: -0.306%.
The same measure, in the same setting: the same measure for `O=C(C(=O)N1CCC(c2ccccc2)CC1)c1ccccc1`: -1.51%.
Turning to `CCOc1ccc(NC(=O)c2c(NC(=O)Cc3ccccc3)sc3c2CCCCC3)cc1`, the “activity change, negative = active” value is -1.14%.
Turning to `COc1cc2cc(CN(CCN3CCCC3)C(=O)Nc3ccccc3Cl)c(=O)[nH]c2cc1OC`, the Potency was 3.16 µM (active).
Turning to `CN(C)c1ccc(/C=N\Nc2ccc([N+](=O)[O-])cc2[N+](=O)[O-])cc1Cl`, the “activity change, negative = active” value was -1.21%.
The same measure, in the same setting: the same measure for `O=C(Nc1ccc(Cl)cc1)c1cnn2c1NC(=C1CC1)C=C2C(F)F`: -2.47%; for `CC(C)(C)c1ccc(S(=O)(=O)NC(=O)C2(C)CCN2C(=O)CC2CC2)cc1` (stereo not given): -1.69%; for `COc1ccc(C(C)C)cc1-c1ccc2nncn2c1`: -17%.
Consider `COC(=O)c1c(C)c(C)nc(N)c1C#N`, for which the Potency is 8.91 µM (active).
Consider `Cc1ccccc1NC(=S)N(CCCN1CCOCC1)Cc1cccs1`, for which the Potency is 28.2 µM (active).
As to `CC(C)C(=O)N1CCN(c2nc(-c3ccccc3)c3c(c2C#N)CC(C)(C)OC3)CC1`, the Potency is 28.2 µM (active).
On to `NS(=O)(=O)c1ccc(NC(=O)COC(=O)C2(c3ccc(F)cc3)CCCC2)cc1`, for which the Potency was 28.2 µM (active).
As to `CCN(CC)CCCNC(=O)CCn1nc(-c2ccc(Cl)cc2)ccc1=O`, the “activity change, negative = active” value is -0.753%.
On the same count and under the same terms, the value for `S=c1[nH]c(=S)c2n[nH]nc2[nH]1` was 0.104%; that for `NC(=O)Nc1ccc(/C=C/c2ccnc3ccccc23)cc1` was -16.4%.
Take `CCc1ccc(-c2cc3c(=O)n(CC(=O)NCCCN4CCN(Cc5ccccc5)CC4)nc(C)n3n2)cc1`: the “activity change, negative = active” value is 4.35%.
As for `O=C(Cc1ccccc1)Nc1sc2c(c1C(=O)Nc1ccc(Br)cc1)CCC2`, the “activity change, negative = active” value is 0.382%.
Take `CC1=CC(C)(C)Nc2ccc(OC(=O)C(Cc3ccccc3)N3C(=O)C4CCCCC4C3=O)cc21` (stereo not given): the Potency was 31.6 µM (active).
Still for that read-out and setting: the same measure for `Cc1nc2c(C(=O)NCc3ccc4c(c3)OCO4)c[nH]n2c(=O)c1Cc1ccccc1F`: 31.6 µM (active).
As to `CC(C)(O)C1=C[N+](=O)CC=C1`, the “activity change, negative = active” value is 1.51%.
Still for that read-out and setting: the value for `O=S(=O)(c1cccc(C(F)(F)F)c1)N1c2ccccc2-n2cccc2C1c1cccnc1` (stereo not given) was -9.99%.
In the case of `CNc1cncc(-c2cccc(C(=O)N3CCOCC3)c2)n1`, the “activity change, negative = active” value was 4.52%.
Consider `O=C(Cc1cccc2ccccc12)Nc1ccc2oc(-c3ccccc3)nc2c1`, for which the Potency is 20 µM (active).
Regarding `CC1CC(C)CN(c2oc(-c3ccc(OCc4ccc(Cl)cc4)cc3)nc2C#N)C1` (stereo not given), the “activity change, negative = active” value is -0.166%.
As for `CCCCCn1nnnc1-c1nc2cc3ccccc3cc2[nH]c1=O`, the “activity change, negative = active” value is -3.31%.
Same read-out and setting: the same measure for `CCOC(=O)[C@]12CCCC=C1N(Cc1ccc3c(c1)OCO3)C(=O)[C@H](CC(=O)NCc1cccs1)C2`: -3.13%; for `O=C(c1ccc2c(=O)n(Cc3ccco3)c(=S)[nH]c2c1)N1CCCC1`: -0.0374%.
On the same count and under the same terms, the value for `O=C(Nc1cccc(-c2nc3ncccc3o2)c1)c1ccco1` was -19.3%; that for `O=C(Nc1cc(-c2nc3ncccc3o2)ccc1Cl)c1ccco1` was -16.7%.
Regarding `N#Cc1nc(COc2ccc(Cl)cc2)oc1N1CCCC1`, the “activity change, negative = active” value was -2.25%.
For the molecule `CC(C)C1CC2=C(C(=O)OC(C)(C)O2)C(c2ccc(F)cc2)O1` (stereo not given), the “activity change, negative = active” value was 1.5%.
